# Test results taken from PubChem BioAssay (NCI).
# About 83,000 compounds went through this panel and 20% of them were active in at least one assay; those are over-represented in the sample as a whole.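 Method: cells in 96-well plates; compound added at one concentration; 48 h incubation; percent growth measured; values under 10 scored active.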 Unmarked numbers belong to inactive results. Activity calls are given as the source filed them.
# Test system: SF-539 CNS
# Assay: NCI-60 one-dose screen, 48 h (100 = growth as untreated, 0 = no growth, -100 = all killed)
# Conditions: 10 µM unless noted
row,Structure (SMILES),growth
1,CCOc1ccccc1/C=N\Nc1ccc(S(=O)(=O)c2ccc(N/N=C/c3ccccc3OCC)cc2)cc1,90.8%
2,Nc1ccc(Cl)c([N+](=O)[O-])c1,101%
3,Oc1ccc(N=Nc2nccs2)c(O)c1,86.1%
4,O=C(N[C@@H]1CCCc2ccccc21)[C@H](CCC(=O)N1CCN(C2CCCCC2)CC1)N1C(=O)[C@@H](N2C(=O)OC[C@@H]2c2ccccc2)[C@H]1/C=C/c1ccccc1,4.65% (active)
5,Cc1ccc(NC(=S)/N=c2/n(-c3ccccc3)nc3n2CCN3C2=NCCN2)cc1,102%
6,CCCCC1COc2cccc3c2N1C=C/C3=C\C(=O)n1ccc2ccccc21 (stereo not drawn),97.2%
7,COc1cc(C)cc2oc3oc(=O)c(-c4nc5ccccc5s4)cc3c(=O)c12,83.7%
8,O=C(Nc1ccccc1)Nc1ccc(C(=O)/C=C/c2ccc(N3CCCC3)cc2)cc1,78.7%
9,COc1cc(C)cc2oc3oc(=N)c(C(=O)c4ccccc4)cc3c(=O)c12,96.4%
10,CC[C@]12C=CCN3CC[C@@]4(c5ccc(OC)cc5N(C)[C@H]4[C@@](O)(C(=O)OC)[C@@H]1OC(=O)CCC(=O)N[C@H](Cc1c[nH]c4ccccc14)C(=O)OC)[C@@H]32,-57.1% [100 µM] (active)
11,CC(=O)OC[C@]12CC[C@@H]([C@@H](C)C(N)=O)[C@@H]1[C@H]1CC[C@@H]3[C@@]4(C)CC[C@H](OC(C)=O)C(C)(C)[C@@H]4CC[C@@]3(C)[C@]1(C)CC2,-83.9% [100 µM] (active)
12,O=c1c2c3c(sc2n2cnnc2n1Cc1ccccc1)CCCC3,93.5%
13,COc1cc2c(c(OC)c1)C1c3cc(OC)ccc3NC(=O)N1CC2 (stereo not drawn),85.1%
14,O=c1cc(-c2ccccc2)oc2cc(OCc3cn(Cc4ccc(F)cc4)nn3)cc(O)c12,1.1% [100 µM] (active)
15,CCN(CC)c1ccc2cc(NC(=O)OCCNC(=O)CCNC(=O)[C@H](CC(C)C)NC(=O)C(C)(C)NC(=O)C(C)(C)NC(=O)[C@H](CC(C)C)NC(=O)CCNC(=O)C(C)(C)NC(=O)[C@H](CC(C)C)NC(=O)CCNC(=O)[C@@](C)(CC)NC(=O)[C@H](C)NC(=O)CCNC(=O)C(C)(C)NC(=O)[C@H](C)NC(=O)[C@@H]3CCCN3C(=O)[C@@](C)(CC)NC(=O)[C@H](Cc3ccccc3)NC(=O)C3CCCN3C(=O)C(C)(C)NC(=O)C3CCCN3C(=O)C(C)(C)NC(C)=O)c(=O)oc2c1 (stereo partly drawn),-84.7% (active)
16,CCCCCCCCCCCCCC[n+]1cccc(C(N)=O)c1,-5.92% (active)
17,CCOC(CNC(=O)c1cccc([N+](=O)[O-])c1)OCC,96.9%
18,COc1ccc(/C=C/C=C\C(=O)c2ccc(-n3ccnc3)cc2)cc1,97.9%
19,CCNc1cc2c(cc1Br)-c1ccccc1C2=O,103%

row,Structure (SMILES),growth
1,C[n+]1c(-c2ccccc2)c2cc(N)ccc2c2ccccc21,28.5%
2,C/C=C/C1OC23CCCCC2C(C#N)(C(=N)O3)C1(C#N)C#N (stereo not drawn),98.2%
3,Fc1cc2[nH]ncc2c2c3c(c(-c4cn[nH]c4)nc12)CCCC3,-30.7% (active)
4,CCOC(=O)c1nn(C2CCCCO2)c2ccc(NC(=O)CN3CCCC3)cc12 (stereo not drawn),95.7%
5,Nc1nnc(CSc2nnc3n(Cc4ccccc4)c(=O)c4c5c(sc4n23)CCCC5)s1,105%
6,O=S(=O)(NCc1ccccc1)c1ncnc2nc[nH]c12,98.1%
7,c1cc2ccc1CNCCN1CCNCc3ccc(cc3)Oc3ccc(cc3)CNCCN(CCNCc3ccc(cc3)O2)CCNCc2ccc(cc2)Oc2ccc(cc2)CNCC1,-89.2% (active)
8,CS(=O)(=O)c1cccnn1,82%
9,N=C(N)c1ccc(-c2ccc(-c3ccc(-c4cccs4)s3)s2)cc1F,94.7%
10,CCCSc1nc(N)nc2nc[nH]c12,95.6%
11,C[C@H]1[C@H](C)CC[C@]2(C(=O)O)CC[C@]3(C)C(=CC[C@@H]4[C@@]5(C)C/C(=C/c6cccnc6)[C@H](O)C(C)(C)[C@@H]5CC[C@]43C)[C@H]12,-42.1% [100 µM] (active)
12,O=C1CC(c2ccccc2)Cc2nc3ccc(Br)cc3cc21 (stereo not drawn),1.6% (active)
13,C1=C[C@H]2O[C@@H]1c1ccc3[nH]ccc3c12,107%
14,CCN(CC)c1ccc(/C=C/c2ccc3cc(C)ccc3[n+]2CC)cc1,11.5%
15,O=C(Nc1cc(F)cc2cccnc12)c1cnc(N2CCNCC2)cn1,85.5%
16,C=CCCC1(C)NC(=O)NC1=O (stereo not drawn),104%
17,CC(=O)Nc1ccc2nc3ccc(NC(C)=O)cc3[n+](-c3ccccc3)c2c1,89.3%
18,CCCCCN(CCCCC)CCCCCCCCN1CCCc2ccccc21,107%
19,O=C(O)c1cccc(CN2CCN(c3cc4c(cc3F)c(=O)c(C(=O)O)cn4C3CC3)CC2)c1O,101%
